Experimental data from the supplement of paper PMC10849652.
About 8,800 targets were measured; listed, in parts, are those with a hit and a random draw of the rest. About 0.5% of all pairs of compound and target were hits.

Tests used:
Experiment in all cases: log2 fold change, soluble protein after heating vs DMSO (PISA); higher = thermal stabilisation; K562 lysate, 10 uM; active = over 0.2 and 3.5 SD of the protein, either way, in both replicates (recomputed)
erlotinib = compound: C#Cc1cccc(Nc2ncnc3cc(OCCOC)c(OCCOC)cc23)c1 [erlotinib]
Procedure, shortened: (§1)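 Thermal stability, expressed as log-two fold change relative to solvent controls, is given from duplicates. Crude K562 extract in PBS pH 7.4 with 1 mM MgCl2, at 1 mg/mL protein, was treated with 10 μM compound for 30 min and heated in aliquots for 3 min across 48°C-58°C. After pooling, adjustment to 0.5% NP-40 at 4°C and centrifugation at 21,000xg for 90 min, supernatant protein was measured by TMTpro 16plex LC-MS/MS with channel sums equalised.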

[1] = compound: C/C(=N\NC(=O)C1=CC(=CC=C1)S(=O)(=O)N2CCOCC2)/C3=C(C=CC(=C3)Cl)O
Procedure, shortened: as §1

[2] = compound: C1=CC(=CC=C1C2=NC3=C(N2)C=C(C=C3)C(=O)N)OC4=CC=C(C=C4)Cl
Procedure, shortened: as §1

[3] = compound: C1=CC2=C(C=CC(=C2)/C=C\3/C(=O)NC(=NCC4=CC=CS4)S3)N=C1
Procedure, shortened: as §1

[4] = compound: C1=CC2=NC=CN=C2C=C1/C=C/3\C(=O)NC(=O)S3
Procedure, shortened: as §1

[5] = compound: C1=CC=C(C=C1)C2=NC(=C(N2)C3=CC=NC=C3)C4=CC(=C(C=C4)Cl)O
Procedure, shortened: as §1

[6] = compound: C1=CC=C2C(=C1)C3=NNC4=CC=CC(=C43)C2=O
Procedure, shortened: as §1

[7] = compound: C1CCN(C1)C(=O)NC2=CC=CC(=C2)NC3=NC=C(C(=N3)NCCC4=CN=CN4)Br
Procedure, shortened: as §1

[8] = compound: C1CN(CCC1(CC2=CC=C(C=C2)Cl)N)C3=NC=NC4=C3C=CN4
Procedure, shortened: as §1

IRAK-1-4 Inhibitor I = compound: C1COCCN1CCN2C3=CC=CC=C3N=C2NC(=O)C4=CC(=CC=C4)[N+](=O)[O-] [IRAK-1-4 Inhibitor I]
Procedure, shortened: as §1

ibrutinib = compound: C=CC(=O)N1CCC[C@@H](n2nc(-c3ccc(Oc4ccccc4)cc3)c3c(N)ncnc32)C1 [ibrutinib]
Procedure, shortened: as §1

[9] = compound: CC(=O)c1cnc2ccc(-c3cc(Cl)c(O)c(Cl)c3)nc2c1N[C@H]1CC[C@H](CN(C)C)CC1
Procedure, shortened: as §1

ralimetinib = compound: CC(C)(C)Cn1c(N)nc2ccc(-c3[nH]c(C(C)(C)C)nc3-c3ccc(F)cc3)nc21 [ralimetinib]
Procedure, shortened: as §1

[10] = compound: CC(C)(O)CC(=O)NCCn1ccc2ncnc(Nc3ccc(Oc4cccc(C(F)(F)F)c4)c(Cl)c3)c21
Procedure, shortened: as §1

[11] = compound: CC(C)C1=C2N=C(C=C(N2N=C1)NCC3=CC=CC=C3)NCCCCCCN
Procedure, shortened: as §1

[12] = compound: CC1=C(C(CC(=O)N1)C2=CC=C(C=C2)C(F)(F)F)C(=O)NC3=C(C=C4C(=C3)C=NN4)F
Procedure, shortened: as §1

[13] = compound: CC1=C(C2=C(C=C1)C(=O)C3=CC=CC=C3N2CCCN)C
Procedure, shortened: as §1

[14] = compound: CC1=C(C=C(C=C1)NC(=O)C2=CC(=CC=C2)C(C)(C)C#N)NC3=CC4=C(C=C3)N=CN(C4=O)C
Procedure, shortened: as §1

[15] = compound: CC1=C(C=C(C=C1)NC(=O)C2=CC(=CC=C2)N(C)C)NC(=O)C3=CC=C(C=C3)O
Procedure, shortened: as §1

[16] = compound: CC1=CC=C(C=C1)SC2=C3C=C(SC3=CN=C2)C(=O)N
Procedure, shortened: as §1

Measured: log2 fold change

TUBB1 (UniProt Q9H4B7)
Chain of UniProt Q9H4B7 (Q9H4B7 whole entry, looked up): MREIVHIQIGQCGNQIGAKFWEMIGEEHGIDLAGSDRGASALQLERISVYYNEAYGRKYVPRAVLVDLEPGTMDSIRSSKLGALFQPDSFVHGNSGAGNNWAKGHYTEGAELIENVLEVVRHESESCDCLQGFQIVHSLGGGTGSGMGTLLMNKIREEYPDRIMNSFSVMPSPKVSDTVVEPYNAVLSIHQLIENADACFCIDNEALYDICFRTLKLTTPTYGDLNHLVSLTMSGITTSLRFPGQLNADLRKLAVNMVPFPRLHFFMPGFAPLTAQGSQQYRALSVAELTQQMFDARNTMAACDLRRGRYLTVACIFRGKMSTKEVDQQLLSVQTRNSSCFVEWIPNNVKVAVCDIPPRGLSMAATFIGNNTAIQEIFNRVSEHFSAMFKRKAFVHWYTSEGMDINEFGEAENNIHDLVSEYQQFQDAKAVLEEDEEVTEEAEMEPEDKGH
inactive: erlotinib 0.011 | [1] 0.091 | [2] 0.005 | [3] 0.01 | [4] 0.022 | [5] -0.011 | [6] 0.014 | [7] 0.015 | [8] 0.027 | IRAK-1-4 Inhibitor I 0.019 | ibrutinib -0.005 | [9] -0.01 | ralimetinib -0.003 | [10] -0.007 | [11] 0 | [12] 0.049 | [13] 0.028 | [14] -0.036 | [15] 0.002 | [16] 0.012

TPM1 isoform 4 (UniProt P09493)
inactive: erlotinib -0.126 | [1] -0.004 | [2] 0.005 | [3] 0.018 | [4] 0.114 | [5] -0.026 | [6] -0.015 | [7] 0.014 | [8] -0.052 | IRAK-1-4 Inhibitor I -0.009 | ibrutinib -0.019 | [9] 0.009 | ralimetinib 0.001 | [10] -0.011 | [11] -0.024 | [12] -0.011 | [13] 0.062 | [14] 0.011 | [15] -0.022 | [16] 0.001

TBRG4 (UniProt Q969Z0)
Chain of UniProt Q969Z0 (Q969Z0 whole entry, looked up): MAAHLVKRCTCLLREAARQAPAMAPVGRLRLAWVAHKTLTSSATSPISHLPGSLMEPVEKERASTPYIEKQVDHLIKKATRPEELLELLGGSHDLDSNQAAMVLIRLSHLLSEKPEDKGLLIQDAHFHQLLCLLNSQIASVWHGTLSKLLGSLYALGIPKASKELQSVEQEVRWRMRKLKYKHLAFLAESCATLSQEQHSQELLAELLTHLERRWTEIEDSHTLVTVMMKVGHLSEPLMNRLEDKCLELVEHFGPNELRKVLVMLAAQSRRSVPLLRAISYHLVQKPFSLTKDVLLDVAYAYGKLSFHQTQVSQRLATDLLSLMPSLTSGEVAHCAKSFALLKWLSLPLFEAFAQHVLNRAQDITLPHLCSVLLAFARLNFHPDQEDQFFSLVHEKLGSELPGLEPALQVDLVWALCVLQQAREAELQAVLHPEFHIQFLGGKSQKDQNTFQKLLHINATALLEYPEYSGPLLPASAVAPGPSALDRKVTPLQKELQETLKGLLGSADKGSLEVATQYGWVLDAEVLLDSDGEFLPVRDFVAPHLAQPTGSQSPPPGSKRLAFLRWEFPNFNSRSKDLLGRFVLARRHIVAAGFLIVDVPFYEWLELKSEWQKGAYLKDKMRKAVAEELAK
inactive: erlotinib 0.033 | [1] -0.048 | [2] -0.036 | [3] 0.001 | [4] 0.013 | [5] -0.044 | [6] -0.031 | [7] 0.013 | [8] 0.008 | IRAK-1-4 Inhibitor I -0.009 | ibrutinib 0.014 | [9] 0.025 | ralimetinib 0.002 | [10] -0.023 | [11] -0.011 | [12] 0.001 | [13] 0.062 | [14] -0.041 | [15] 0.044 | [16] -0.023

TOE1 (UniProt Q96GM8)
inactive: erlotinib -0.035 | [1] -0.064 | [2] 0.006 | [3] 0.036 | [4] 0.054 | [5] -0.021 | [6] -0.024 | [7] 0 | [8] -0.035 | IRAK-1-4 Inhibitor I -0.021 | ibrutinib 0.011 | [9] -0.001 | ralimetinib 0.007 | [10] 0.003 | [11] 0.008 | [12] -0.061 | [13] -0.023 | [14] -0.02 | [15] 0.014 | [16] 0.011

TMOD1 (UniProt P28289)
Chain of UniProt P28289 (P28289 whole entry, looked up): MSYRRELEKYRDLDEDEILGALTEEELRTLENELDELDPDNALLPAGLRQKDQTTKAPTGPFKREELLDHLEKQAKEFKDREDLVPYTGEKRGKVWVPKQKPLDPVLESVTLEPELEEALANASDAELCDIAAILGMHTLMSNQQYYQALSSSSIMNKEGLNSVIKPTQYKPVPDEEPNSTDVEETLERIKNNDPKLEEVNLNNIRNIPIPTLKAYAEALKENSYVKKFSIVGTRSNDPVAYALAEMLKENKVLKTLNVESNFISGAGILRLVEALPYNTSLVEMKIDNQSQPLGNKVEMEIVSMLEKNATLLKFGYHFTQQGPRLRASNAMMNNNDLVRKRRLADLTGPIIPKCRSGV
inactive: erlotinib 0.002 | [1] -0.091 | [2] 0.018 | [3] 0.018 | [4] -0.001 | [5] 0.003 | [6] 0.013 | [7] -0.005 | [8] -0.002 | IRAK-1-4 Inhibitor I 0.012 | ibrutinib 0.002 | [9] 0.007 | ralimetinib -0.015 | [10] -0.02 | [11] 0 | [12] -0.004 | [13] 0.006 | [14] 0 | [15] 0.016 | [16] -0.019

TK1 (UniProt P04183)
Chain of UniProt P04183 (P04183 whole entry, looked up): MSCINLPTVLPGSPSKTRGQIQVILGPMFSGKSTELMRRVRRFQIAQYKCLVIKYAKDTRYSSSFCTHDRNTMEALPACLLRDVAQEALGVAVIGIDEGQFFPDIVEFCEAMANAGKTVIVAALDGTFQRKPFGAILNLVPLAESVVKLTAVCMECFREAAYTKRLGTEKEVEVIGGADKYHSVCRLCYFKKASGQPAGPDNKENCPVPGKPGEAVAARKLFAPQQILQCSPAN
inactive: erlotinib 0.003 | [1] -0.112 | [2] 0.036 | [3] -0.001 | [4] 0.028 | [5] -0.003 | [6] 0.021 | [7] 0.013 | [8] 0.017 | IRAK-1-4 Inhibitor I 0.008 | ibrutinib 0.004 | [9] -0.004 | ralimetinib 0.023 | [10] -0.022 | [11] -0.029 | [12] 0 | [13] 0.006 | [14] 0.046 | [15] -0.014 | [16] -0.006

TBCE (UniProt Q15813)
Chain of UniProt Q15813 (Q15813 whole entry, looked up): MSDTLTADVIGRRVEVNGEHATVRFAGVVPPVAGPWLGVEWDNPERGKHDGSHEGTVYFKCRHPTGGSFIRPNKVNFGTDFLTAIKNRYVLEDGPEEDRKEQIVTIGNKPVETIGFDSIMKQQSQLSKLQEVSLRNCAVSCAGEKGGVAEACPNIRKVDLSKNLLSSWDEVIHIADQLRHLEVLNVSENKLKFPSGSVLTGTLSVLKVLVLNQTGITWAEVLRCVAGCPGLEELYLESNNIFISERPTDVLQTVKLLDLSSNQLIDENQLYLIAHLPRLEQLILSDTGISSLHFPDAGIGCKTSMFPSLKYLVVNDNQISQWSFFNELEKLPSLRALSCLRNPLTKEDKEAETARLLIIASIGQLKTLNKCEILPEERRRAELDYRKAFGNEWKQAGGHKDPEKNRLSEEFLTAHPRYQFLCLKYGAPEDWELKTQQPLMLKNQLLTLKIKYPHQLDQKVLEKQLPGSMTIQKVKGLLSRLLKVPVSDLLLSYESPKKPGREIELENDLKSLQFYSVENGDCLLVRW
inactive: erlotinib 0.02 | [1] 0.049 | [2] -0.016 | [3] 0.004 | [4] 0.014 | [5] 0.001 | [6] -0.07 | [7] -0.027 | [8] 0.038 | IRAK-1-4 Inhibitor I -0.002 | ibrutinib -0.027 | [9] 0.004 | ralimetinib 0.037 | [10] 0.01 | [11] -0.004 | [12] 0.003 | [13] 0.004 | [14] -0.007 | [15] 0.025 | [16] -0.016

TTI1 (UniProt O43156)
inactive: erlotinib -0.017 | [1] 0.033 | [2] -0.049 | [3] 0.003 | [4] -0.012 | [5] -0.02 | [6] -0.003 | [7] -0.032 | [8] -0.037 | IRAK-1-4 Inhibitor I 0.015 | ibrutinib 0 | [9] 0.014 | ralimetinib 0.018 | [10] -0.049 | [11] -0.029 | [12] 0.013 | [13] 0.02 | [14] 0.068 | [15] -0.009 | [16] 0.026

TRIM33 (UniProt H0Y612)
inactive: erlotinib -0.006 | [1] -0.002 | [2] 0.05 | [3] -0.126 | [4] -0.071 | [5] -0.01 | [6] -0.009 | [7] -0.065 | [8] -0.023 | IRAK-1-4 Inhibitor I 0.176 | ibrutinib 0.016 | [9] -0.003 | ralimetinib 0.135 | [10] -0.084 | [11] 0.068 | [12] -0.099 | [13] -0.004 | [14] -0.031 | [15] -0.009 | [16] -0.012

TOX4 (UniProt O94842)
Chain of UniProt O94842 (O94842 whole entry, looked up): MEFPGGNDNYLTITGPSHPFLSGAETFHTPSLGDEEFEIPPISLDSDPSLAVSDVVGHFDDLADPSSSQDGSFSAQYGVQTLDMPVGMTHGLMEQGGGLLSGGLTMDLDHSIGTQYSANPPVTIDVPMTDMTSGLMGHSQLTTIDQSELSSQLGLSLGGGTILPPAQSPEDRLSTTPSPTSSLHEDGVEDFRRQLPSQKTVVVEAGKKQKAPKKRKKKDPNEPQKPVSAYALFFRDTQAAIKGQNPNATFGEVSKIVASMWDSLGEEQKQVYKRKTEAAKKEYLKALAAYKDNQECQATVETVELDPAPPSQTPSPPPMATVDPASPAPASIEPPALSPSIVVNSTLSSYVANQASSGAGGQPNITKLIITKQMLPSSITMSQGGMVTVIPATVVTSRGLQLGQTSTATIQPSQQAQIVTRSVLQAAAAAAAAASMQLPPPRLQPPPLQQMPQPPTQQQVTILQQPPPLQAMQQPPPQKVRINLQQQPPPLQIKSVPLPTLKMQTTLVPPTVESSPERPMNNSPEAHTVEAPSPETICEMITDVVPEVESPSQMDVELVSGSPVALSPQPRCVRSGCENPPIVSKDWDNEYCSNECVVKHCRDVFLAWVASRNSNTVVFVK
inactive: erlotinib -0.016 | [1] -0.025 | [2] 0.049 | [3] 0.037 | [4] -0.052 | [5] 0.04 | [6] -0.003 | [7] -0.014 | [8] 0.053 | IRAK-1-4 Inhibitor I -0.025 | ibrutinib -0.009 | [9] 0.054 | ralimetinib 0.009 | [10] -0.034 | [11] -0.008 | [12] 0.024 | [13] -0.002 | [14] 0.033 | [15] 0.023 | [16] 0.006

TTLL12 (UniProt Q14166)
inactive: erlotinib 0.006 | [1] 0.049 | [2] -0.047 | [3] 0.036 | [4] 0.027 | [5] 0.005 | [6] -0.023 | [7] 0 | [8] 0.021 | IRAK-1-4 Inhibitor I -0.016 | ibrutinib -0.018 | [9] 0.003 | ralimetinib 0.026 | [10] 0.005 | [11] 0.044 | [12] -0.026 | [13] -0.032 | [14] -0.008 | [15] 0.031 | [16] 0.012

UBR5 (UniProt O95071)
inactive: erlotinib 0.005 | [1] -0.029 | [2] -0.024 | [3] -0.002 | [4] -0.012 | [5] -0.013 | [6] -0.033 | [7] -0.001 | [8] 0.007 | IRAK-1-4 Inhibitor I 0.001 | ibrutinib -0.001 | [9] -0.005 | ralimetinib 0.01 | [10] -0.028 | [11] -0.005 | [12] 0.004 | [13] -0.011 | [14] 0.013 | [15] 0.016 | [16] 0.018

TECR (UniProt Q9NZ01)
Chain of UniProt Q9NZ01 (Q9NZ01 whole entry, looked up): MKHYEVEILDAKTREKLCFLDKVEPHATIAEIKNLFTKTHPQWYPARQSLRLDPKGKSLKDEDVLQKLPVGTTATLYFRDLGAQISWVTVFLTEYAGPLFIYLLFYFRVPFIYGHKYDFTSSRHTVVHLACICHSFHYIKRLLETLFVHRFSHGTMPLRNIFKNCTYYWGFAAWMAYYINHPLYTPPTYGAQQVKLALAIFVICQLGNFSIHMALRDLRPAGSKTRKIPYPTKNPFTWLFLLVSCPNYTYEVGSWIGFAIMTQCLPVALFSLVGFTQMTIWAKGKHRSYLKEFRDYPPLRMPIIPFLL
inactive: erlotinib 0.024 | [1] -0.029 | [2] -0.113 | [3] 0.019 | [4] 0.083 | [5] -0.013 | [6] -0.066 | [7] -0.008 | [8] 0.028 | IRAK-1-4 Inhibitor I 0.038 | ibrutinib -0.003 | [9] 0.037 | ralimetinib 0 | [10] -0.046 | [11] -0.003 | [12] 0.044 | [13] 0.041 | [14] -0.031 | [15] 0.06 | [16] 0.025

UBTF (UniProt P17480)
inactive: erlotinib 0.02 | [1] 0.015 | [2] 0.018 | [3] 0.03 | [4] -0.009 | [5] 0.002 | [6] 0.027 | [7] 0.009 | [8] -0.022 | IRAK-1-4 Inhibitor I -0.024 | ibrutinib 0.026 | [9] 0.025 | ralimetinib 0.017 | [10] -0.002 | [11] 0.016 | [12] 0.046 | [13] -0.075 | [14] -0.022 | [15] 0.044 | [16] -0.002

UBR3 isoform 4 (UniProt Q6ZT12)
Chain of UniProt Q6ZT12 (Q6ZT12 whole entry, looked up): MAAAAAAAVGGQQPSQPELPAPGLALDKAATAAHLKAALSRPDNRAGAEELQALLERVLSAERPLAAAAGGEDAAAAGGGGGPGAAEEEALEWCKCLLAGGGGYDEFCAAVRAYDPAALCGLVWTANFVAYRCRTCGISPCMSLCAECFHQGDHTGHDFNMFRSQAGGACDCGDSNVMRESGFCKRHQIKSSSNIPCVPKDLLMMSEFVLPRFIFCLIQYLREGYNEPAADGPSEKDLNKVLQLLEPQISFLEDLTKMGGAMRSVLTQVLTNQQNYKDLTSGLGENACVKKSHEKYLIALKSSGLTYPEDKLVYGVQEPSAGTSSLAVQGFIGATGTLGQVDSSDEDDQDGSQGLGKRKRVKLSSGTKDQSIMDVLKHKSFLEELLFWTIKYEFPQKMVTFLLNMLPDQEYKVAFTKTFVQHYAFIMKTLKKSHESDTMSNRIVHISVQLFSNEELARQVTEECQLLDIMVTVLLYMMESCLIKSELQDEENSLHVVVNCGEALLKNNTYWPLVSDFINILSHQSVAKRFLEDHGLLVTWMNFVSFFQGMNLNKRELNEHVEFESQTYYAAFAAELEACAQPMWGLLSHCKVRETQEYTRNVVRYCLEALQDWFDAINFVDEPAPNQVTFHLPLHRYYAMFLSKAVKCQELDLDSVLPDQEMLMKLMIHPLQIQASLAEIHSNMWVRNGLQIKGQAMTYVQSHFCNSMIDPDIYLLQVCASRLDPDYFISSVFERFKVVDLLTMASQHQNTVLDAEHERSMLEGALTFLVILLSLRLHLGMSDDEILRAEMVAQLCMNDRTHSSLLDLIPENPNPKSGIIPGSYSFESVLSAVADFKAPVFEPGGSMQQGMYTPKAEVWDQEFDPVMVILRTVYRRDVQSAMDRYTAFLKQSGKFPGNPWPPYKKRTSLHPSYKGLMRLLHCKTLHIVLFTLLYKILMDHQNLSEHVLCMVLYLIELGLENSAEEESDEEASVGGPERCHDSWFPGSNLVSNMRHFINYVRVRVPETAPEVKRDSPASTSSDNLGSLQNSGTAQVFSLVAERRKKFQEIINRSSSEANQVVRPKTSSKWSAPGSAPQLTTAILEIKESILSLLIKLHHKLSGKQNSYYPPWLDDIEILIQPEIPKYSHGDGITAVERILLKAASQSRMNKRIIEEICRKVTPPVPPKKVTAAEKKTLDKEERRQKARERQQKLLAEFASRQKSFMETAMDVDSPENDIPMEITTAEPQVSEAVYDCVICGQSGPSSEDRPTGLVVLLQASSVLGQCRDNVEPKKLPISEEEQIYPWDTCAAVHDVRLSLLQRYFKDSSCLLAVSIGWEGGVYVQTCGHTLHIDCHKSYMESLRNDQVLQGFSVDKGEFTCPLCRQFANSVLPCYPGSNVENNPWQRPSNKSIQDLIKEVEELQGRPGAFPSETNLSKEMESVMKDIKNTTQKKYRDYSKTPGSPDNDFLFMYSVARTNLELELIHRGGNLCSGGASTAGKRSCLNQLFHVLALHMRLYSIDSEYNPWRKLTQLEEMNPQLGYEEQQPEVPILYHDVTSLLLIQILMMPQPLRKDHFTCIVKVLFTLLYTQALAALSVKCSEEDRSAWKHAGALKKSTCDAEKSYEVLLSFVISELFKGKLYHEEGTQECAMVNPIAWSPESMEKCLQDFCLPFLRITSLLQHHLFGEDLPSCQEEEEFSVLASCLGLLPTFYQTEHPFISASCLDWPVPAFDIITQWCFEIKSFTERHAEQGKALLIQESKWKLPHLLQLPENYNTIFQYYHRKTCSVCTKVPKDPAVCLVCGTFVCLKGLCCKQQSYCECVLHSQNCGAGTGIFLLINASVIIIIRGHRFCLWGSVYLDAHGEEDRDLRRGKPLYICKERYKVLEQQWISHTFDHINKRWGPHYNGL
inactive: erlotinib 0.016 | [1] 0.044 | [2] 0.016 | [3] 0.027 | [4] 0.005 | [5] 0.005 | [6] -0.07 | [7] -0.063 | [8] 0.032 | IRAK-1-4 Inhibitor I -0.007 | ibrutinib -0.002 | [9] -0.023 | ralimetinib 0.107 | [10] -0.009 | [11] 0.005 | [12] 0.006 | [13] -0.055 | [14] -0.016 | [15] 0.013 | [16] 0.021
